# PubChem BioAssay AID431 (Sanford-Burnham Center for Chemical Genomics, 2006)
# The campaign covered roughly 63,000 compounds. About 1,100 (1.7%) were called active. The sample as a whole holds a higher share of actives than the screen did. Potency and affinity values are given separately. A number with no mark means an inactive call.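 The calls were made as follows: active = compounds whose percent cytotoxicity in the single-dose primary screen, scaled between solvent and toxic-drug controls, exceeds 50; inactive = the rest.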
# Assay: viability loss of HPDE-C7K cells – cell-based, fluorescence, HTS, primary screen (AID 431);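 also: 0% = DMSO solvent wells and 100% = doxorubicin-treated wells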
# Conditions: HPDE-C7K KRASV12 cells, Alamar Blue viability, 48 h; at 10 µM; stronger effect = higher value
row,Structure (SMILES),cytotoxicity
1,COc1ccc(-c2cnc(SCC(=O)Nc3ccc4c(c3)OCO4)n2Cc2ccco2)cc1,18.8%
2,O=C(O)CSC1CC(=O)N(c2cccc(Cl)c2)C1=O (stereo unspecified),-10.2%
3,COC(=O)C1C(=O)C2=C(CC1C)NC(=O)CC2c1ccc(O)c(OC)c1 (stereo unspecified),-9.5%
4,CCCC(=O)Nc1ccc(Cl)c(NC(=O)c2ccco2)c1,3.9%
5,CCN(CC(=O)Nc1ccc2c(c1)OCCO2)Cc1cc(=O)oc2c(C)c(C)ccc12,9.3%
6,CCCCn1c(SCc2ncc(-c3ccccc3)o2)nc2cc(S(N)(=O)=O)ccc21,53.1% (active)
7,CC1CCc2nc(NC(=O)CN3CCOCC3)sc2C1 (stereo unspecified),-3.7%
8,COC(=O)C(NC(=O)c1ccccc1)=C(C)C,-16.9%
9,C=C(C)COc1ccc(-c2n[nH]c(C)c2Oc2ccccc2OC)c(O)c1,66.1% (active)
10,O=C(CSc1nc2cc(Cl)ccc2s1)NC(=O)NCc1ccco1,-8.3%
11,O=C(c1cc(-c2cccs2)on1)N1CCN(c2ccccc2)CC1,50.8% (active)
12,CN(C)c1ccc(/C=[N+](\[O-])C2SC(=S)N(C)C2(C)C)cc1 (stereo unspecified),-16.8%
13,O=C(NCc1ccc(F)cc1)c1cc2n(n1)C(C(F)(F)F)CC(C1CC1)N2 (stereo unspecified),-22%
14,C=C(C)COc1ccc(-c2[nH]ncc2-c2ccc(OC)c(OC)c2)c(O)c1,4.1%
15,O=c1[nH]cnc2scc(-c3ccc(F)cc3)c12,7.7%
16,COc1cc(CC(=O)NCc2ccc3c(c2)OCO3)cc(OC)c1OC,-11.8%
17,CCN(CC)CCOc1ncnc2c1oc1ccccc12,-9.3%
18,CCC1Oc2ccc(C)cc2N(CC(=O)NCCC2=CCCCC2)C1=O (stereo unspecified),0%
19,CCOC(=O)C1CCN(Cc2nc3ccccc3c(=O)n2-c2ccc(OCC)cc2)CC1,7.8%
20,O/N=C1/CCCCc2sccc21,-23.7%
21,CC1=C(C(=O)N2CCOCC2)C(c2ccsc2)C2=C(CCCC2=O)N1 (stereo unspecified),4.5%
22,COc1cc(C2CC(=O)c3c([nH]c(C(=O)OCCOC(C)C)c3C)C2)cc(OC)c1OC (stereo unspecified),5.8%

row,Structure (SMILES),cytotoxicity
1,CCCCCCOC(=O)C(C#N)c1nc2ccccc2nc1N1CCN(C)CC1 (stereo unspecified),70.2% (active)
2,CCOC(=O)c1c(NC(=O)c2nn(CC)cc2Br)sc2c1CCCCC2,16.9%
3,N#Cc1nc(-c2cccs2)oc1NCc1ccccc1,3.2%
4,CCSc1nnc(-c2ccc(S(=O)(=O)N3CCOCC3)cc2)n1CC1CCCO1 (stereo unspecified),14%
5,COc1ccc(C(=O)N2CCCC(c3nc(-c4cccs4)no3)C2)cc1 (stereo unspecified),3%
6,Cc1cccc2nc(Cn3c(=O)n(CCC(=O)NCc4ccco4)c(=O)c4sccc43)cc(=O)n12,2.4%
7,c1ccc(Cn2c(SCc3nc4ccccc4s3)nnc2-c2ccco2)cc1,8.5%
8,CCCCN1Cc2cc(C(=O)c3cc(F)ccc3O)cnc2NC1=O,6.7%
9,CCC(C)NC(=O)c1c(N)n(/N=C/c2cccnc2)c2nc3ccccc3nc12 (stereo unspecified),51.8% (active)
10,O=C(CN1C(=O)CCSc2ccccc21)Nc1ccccc1,-22.3%
11,C=CCn1c(SCc2ccccc2C#N)nnc1-c1cc(Br)ccc1O,13.1%
12,COc1ccc(OCC(=O)Nc2ccccc2C(=O)N2CCCC2)cc1,-0.2%
13,Cc1ccc(S(=O)(=O)N2CCN(S(=O)(=O)N3CCCCC3)CC2)c(C)c1,6.6%
14,COC(=O)c1ccc(C(=O)OC)c(NC(=O)CSc2nc(-c3ccco3)cc(C(F)(F)F)n2)c1,-21.1%
15,CCC(=O)NCCC(c1ccco1)c1ccccc1OC (stereo unspecified),-5.9%
16,CC(C)c1c(O)nc(SCc2ccccc2)[nH]c1=O,-18%
17,O=C(NCc1ccco1)c1cccnc1-c1nc2ccccc2s1,0%
18,O=S(=O)(c1cccc(-c2csc(-c3cccnc3)n2)c1)N1CCCCC1,-13.4%
19,CC(=O)c1ccc(C(=O)Nc2ccc(N3CCOCC3)cc2)cc1,-18.3%
20,O=c1c2ccccc2[nH]c(=S)n1CCN1CCN(Cc2ccccc2)CC1,0.6%
21,CCOC(=O)N1CCN(C(=O)c2ccc3c(c2)NC(=O)C(N2CCOCC2)S3)CC1 (stereo unspecified),-7.4%
22,COc1cc(CN2CCSCC2)cc(OC)c1OC,-7.4%

row,Structure (SMILES),cytotoxicity
1,CCOC(=O)Cc1csc(NC(=O)c2c(-c3c(F)cccc3Cl)noc2C)n1,-8.5%
2,CCN(CCCNC(=O)c1[nH]c(C)c(C(C)=O)c1C)c1ccccc1,11.4%
3,NC(=O)c1c(NC(=O)c2cccs2)sc2c1CCCCCC2,57.6% (active)
4,Oc1ccccc1-c1cc(-c2ccc3c(c2)OCCO3)n[nH]1,16.4%
5,CCn1c(SCC(=O)Nc2ccc3c(c2)c2ccccc2n3CC)nnc1-c1ccco1,57.1% (active)
6,CCOC(=O)c1ccc(N2CC(O)=C(c3nc4ccccc4c(=O)[nH]3)C2=N)cc1,51.4% (active)
7,CCOc1ccc(CNC(=O)NS(=O)(=O)c2ccc(OC)cc2)cc1,-11.3%
8,CC1CCc2nc(NC(=O)CN3CCN(Cc4ccc5c(c4)OCO5)CC3)sc2C1 (stereo unspecified),56.9% (active)
9,Nc1c(C(=O)NCCN2CCOCC2)c2nc3ccccc3nc2n1-c1ccc2c(c1)OCO2,-10.7%
10,O=C1c2ccccc2NC(c2ccc(F)cc2)N1Cc1ccco1 (stereo unspecified),2.1%
11,CCn1c(=O)c(C(=O)Nc2cccnc2)c(O)c2ccccc21,11.7%
12,O=C(Oc1cccc2cccnc12)c1cccc(-n2cnnn2)c1,23.3%
13,CCOc1ncccc1C(=O)OCC(=O)c1ccc[nH]1,2.7%
14,CC1=C(C(=O)Nc2cccc(C)n2)C(c2ccc3c(c2)OCO3)C2=C(CC(c3ccco3)CC2=O)N1 (stereo unspecified),7.4%
15,C=CCOC(=O)C(C#N)c1nc2ccccc2nc1N1CCN(c2ccccc2OCC)CC1 (stereo unspecified),4.2%
16,CCOC(=O)c1nc2ccccc2s1,-9.2%
17,Cc1cccc(NC(=O)Nc2ccc(C#N)cc2)n1,12.8%
18,O=C(Cn1cc2c(n1)CCCCC2)N1CCCCC1,5.5%
19,CCn1c2ccccc2c2nnc(SCCCn3c(=O)[nH]c4ccccc43)nc21,2.7%
20,COc1ccc(-c2cc(-c3c(O)c(OC)c4occc4c3OC)[nH]n2)cc1OC,36.2%
21,O=C(NCc1ccc2c(c1)OCO2)c1nnc(Cc2ccc(Cl)cc2)o1,1.6%
22,Cn1nc(-c2ccc(Cl)cc2)c2cc(C(=O)NCCCN3CCOCC3)sc21,9.2%
